# Measurements published in PubChem BioAssay (NCATS).
# Inconclusive results are not listed. Entries that show only a call come without a potency. A number with no mark means an inactive call. The source made the active and inactive calls. The call rests on the fitted dose curve.
# Assay: Cytotoxicity counterscreen for inhibitors of SARS-CoV-2 cell entry (AID 1645845); further: nearly all actives have a fitted effect of over 50% in size
# Details: cell viability (SARS-CoV-2 entry assay cells); series mostly up to 57.1 µM; activity change, negative = cytotoxicity: at the top concentration
# Text: Assay Provider: Wei Zheng, Ph.D.
# National Center for Advancing Translational Sciences, National Institute of Health, Rockville, MD.
# SARS-CoV-2 spike protein, within the viral envelope, mediates viral attachment and infection of host cells. The SARS-CoV-2 spike protein specifically binds to the host receptor ACE2 (Angiotensin-converting enzyme 2). This interaction promotes endocytosis of the viral particle, additional events lead to viral-host cell membrane fusion and release of the viral contents, allowing viral replication.
# While SARS-CoV-2 requires BSL-3 facilities for live virus work, pseudo-typed partices (PP) that incorporate SARS-CoV-2 spike proteins without replication elements could facilitate studies on viral entry mechanisms in a BSL-2 setting. This PP cell entry assay could also enable screening of small molecule compound libraries in BSL-2 setting to identify inhibitors of SARS-CoV-2 cell entry. To eliminate false positive compounds, ATP content cytotoxicity assay was screened in the same cell line.
# SEQUENCE No. (e.g., 1, 2, 3, etc.); […] (e.g., Cells, Incubation, Reagent, etc.); VALUE and DESCRIPTION.
# 1. Cells. Seed 1500 HEK293-ACE2 cells (Expi293F with stable expression of human ACE2) in 2 uL/well media (DMEM, 10% FBS, 1x L-glutamine, 1x Pen/Strep, 1 ug/ml puromycin) in white 1536-well assay plates (Greiner #782073).
# 2. Incubation. Incubate at 37 C with 5% CO2 overnight (~16 h).
# 3. Compounds. Dispense 23 nL/well compounds in DMSO via pin transfer.
# 4. Incubation. Incubate for 1 h at 37C 5% CO2.
# 5. Reagent. Dispense 2 uL/well of media (DMEM, 10% FBS, 1x L-glutamine, 1x Pen/Strep, 1 ug/ml puromycin).
# 6. Incubation. Incubate at for 48h at 37C 5% CO2
# 7. Reagent. Dispense 4 uL/well of ATPLite 1step luminescence assay reagent (PerkinElmer #6016739).
# 8. Incubation. Incubate for 15 min at room temperature.
# 9. Detection. Read luminescence signal (Viewlux plate reader, PerkinElmer). Data was normalized with wells containing cells as 100%, and wells without cells (media only control) as 0%.
Structure (SMILES),"activity change, negative = cytotoxicity [%]",outcome,Potency
CN1C(=O)C[C@H](C(=O)N[C@@H](Cc2cnc[nH]2)C(=O)N2CCC[C@@H]2C(N)=O)NC1=O,0.68,,
CCS(=O)(=O)N1CCC([C@@H](C)n2c(C)c(C(=O)NCc3c(OC)cc(C)[nH]c3=O)c3ccccc32)CC1,,inactive,
Cc1ccc2nc(NC(=O)CSc3nc4c(c(=O)n3-c3ccccc3)SCC4)sc2c1,3.89,,
C[C@H](c1ccc(F)cc1CCCC(=O)O)N(c1cc(F)ccc1F)S(=O)(=O)c1ccc(Cl)cc1,-0.0773,,
CC(C)(N)c1ccc(-c2nc3ccccc3nc2-c2ccccc2)cc1,1.91,,
COc1cc2ncnc(Nc3cccc(Cl)c3)c2cc1OC,,inactive,
N[C@@]1(C(=O)O)CS(=O)(=O)[C@H]2[C@H](C(=O)O)[C@H]21,,inactive,
CC(C)=CCN1CC[C@]2(C)c3cc(O)ccc3C[C@H]1[C@H]2C,,inactive [at 114 µM],
COc1ccc([C@@H]2CNC(=O)C2)cc1OC1CCCC1,,inactive,
CC[C@H](C)C(=O)O[C@H]1CCC=C2C=C[C@H](C)[C@H](CC[C@@H]3C[C@@H](O)CC(=O)O3)[C@H]21,-7.64,,
CCCCCCCCCCCC(CC1OC(=O)C1CCCCCC)OC(=O)C(CC(C)C)NC=O (stereo not given),-10.2,,
CC(C)n1cnc2c(NCCc3ccc(O)cc3)nc(-c3csc4ccccc34)nc21,-9.2,,
Cc1ccc(S(=O)(=O)OCC(=O)Nc2ccc(C(=O)O)c(O)c2)cc1,,inactive,
NCCCNCCCCNC(=O)C(O)NC(=O)CCCCCCN=C(N)N (stereo not given),,inactive,
CCOc1ccccc1N=Nc1c(C)[nH]n(-c2nc(-c3ccccc3)cs2)c1=O,,inactive,
CS(=O)(=O)c1ccc(-c2cnc(N)c(C(=O)Nc3ccccc3)n2)cc1,,inactive,
Cc1onc(-c2ccccc2)c1C(=O)N[C@@H]1C(=O)N2[C@@H]1SC(C)(C)[C@@H]2C(=O)O,0.683,,
O=C(Nc1ccc(Oc2ccnc3[nH]ccc23)c(F)c1)c1cccn(-c2ccc(F)cc2)c1=O,1.91,,
CN[C@H](CC(C)C)C(=O)N[C@H]1C(=O)N[C@@H](CC(N)=O)C(=O)N[C@H]2C(=O)N[C@H]3C(=O)N[C@H](C(=O)N[C@H](C(=O)O)c4cc(O)cc(O)c4-c4cc3ccc4O)[C@H](O)c3ccc(c(Cl)c3)Oc3cc2cc(c3O[C@@H]2O[C@H](CO)[C@@H](O)[C@H](O)[C@H]2O[C@H]2C[C@](C)(N)[C@H](O)[C@H](C)O2)Oc2ccc(cc2Cl)[C@H]1O,,,inactive
Clc1ccc(COC(Cn2ccnc2)c2ccc(Cl)cc2Cl)c(Cl)c1 (stereo not given),-8.4,,

Structure (SMILES),"activity change, negative = cytotoxicity [%]",outcome,Potency
Clc1cc(Cl)cc(CNc2ncncc2-c2ccc3c(c2)OCO3)c1,-37.1,,
Cc1cc(OCCCS(C)(=O)=O)cc(C)c1-c1cccc(COc2ccc3c(c2)OC[C@H]3CC(=O)O)c1,-25.4,,
COc1ccc2c(Oc3ccc(NC(=O)c4c(C)n(CC(C)(C)O)n(-c5ccccc5)c4=O)cc3F)ccnc2c1,-0.143,,
CC(N[C@H]1CCCC[C@H]1NC(=O)c1ccc(Cl)cc1)c1cccc2ccccc12 (stereo not given in full),-4.88,,
NC(=O)c1cccc(-c2cccc(OC(=O)NC3CCCCC3)c2)c1,2.85,,
COc1ccc(CCN(C)CCCC(C#N)(c2ccc(OC)c(OC)c2)C(C)C)cc1OC (stereo not given),,,inactive
CCCCCCCCCCCCCCCC(=O)OC[C@@H](NC(=O)C(Cl)Cl)[C@H](O)c1ccc([N+](=O)[O-])cc1,,inactive,
COc1ccc(CN(C(=O)[C@@H](N)Cc2c(C)cc(C(N)=O)cc2C)[C@@H](C)c2ncc(-c3ccccc3)[nH]2)cc1C(=O)O,,inactive,
CCCCCCCCCCCC(=O)OCC(O)CO (stereo not given),,inactive,
C[C@]1(c2nc3c(C(N)=O)cccc3[nH]2)CCCN1,,inactive,
O=C(O)c1nc(=O)[nH]c(=O)[nH]1,,,inactive
CCN1CCN(c2ccc(Nc3cc(N(C)C(=O)Nc4c(Cl)c(OC)cc(OC)c4Cl)ncn3)cc2)CC1,,inactive,
CCNC(=O)[C@H]1O[C@@H](n2cnc3c(N)nc(NCCc4ccc(CCC(=O)O)cc4)nc32)[C@H](O)[C@@H]1O,,inactive,
CC[C@@H]([C@H](C)O)n1ncn(-c2ccc(N3CCN(c4ccc(OCC5CO[C@@](Cn6cncn6)(c6ccc(F)cc6F)C5)cc4)CC3)cc2)c1=O (stereo not given in full),-26.6,,
O=C(CCCCCCC(=O)Nc1ccc([C@H]2O[C@@H](CSc3nc(-c4ccccc4)c(-c4ccccc4)o3)C[C@@H](c3ccc(CO)cc3)O2)cc1)NO,,inactive [at 11.3 µM],
CN1c2cc(O)c(N=NC(N)=O)cc2CC1S(=O)(=O)O (stereo not given),,,inactive
COc1cc2nccc(Oc3ccc(NC(=O)Nc4ccc(F)cc4F)c(F)c3)c2cc1OC,,inactive,
O=C(CO)N1CCC(c2[nH]nc(-c3ccc(Cl)cc3)c2-c2ccncn2)CC1,,inactive,
CC(=O)OC[C@@H]1O[C@@H](n2ccc(=O)[nH]c2=O)[C@H](OC(C)=O)[C@H]1OC(C)=O,,inactive,
CC(C)c1nn(-c2c(Cl)cccc2Cl)c2nc(Cc3ccc(OCCO)cc3)[nH]c(=O)c12,-39.5,,
